A selection: hits, their analogues and other compounds. The true share with any hit is near 10%.
RORgamma inh = ROR gamma (mouse) transcription inhibition. hit rate 5.4% among 310,000. AID 2551. Drosophila S2 Gal4-RORgamma UAS-luciferase reporter, 20 h. Potency, µM (top dose mostly 53.6 µM), hits mostly inhibitors; note: nearly all actives have a fitted effect of over 60% in size
Target sequence (P51450 whole entry, looked up, the tested form may be a part): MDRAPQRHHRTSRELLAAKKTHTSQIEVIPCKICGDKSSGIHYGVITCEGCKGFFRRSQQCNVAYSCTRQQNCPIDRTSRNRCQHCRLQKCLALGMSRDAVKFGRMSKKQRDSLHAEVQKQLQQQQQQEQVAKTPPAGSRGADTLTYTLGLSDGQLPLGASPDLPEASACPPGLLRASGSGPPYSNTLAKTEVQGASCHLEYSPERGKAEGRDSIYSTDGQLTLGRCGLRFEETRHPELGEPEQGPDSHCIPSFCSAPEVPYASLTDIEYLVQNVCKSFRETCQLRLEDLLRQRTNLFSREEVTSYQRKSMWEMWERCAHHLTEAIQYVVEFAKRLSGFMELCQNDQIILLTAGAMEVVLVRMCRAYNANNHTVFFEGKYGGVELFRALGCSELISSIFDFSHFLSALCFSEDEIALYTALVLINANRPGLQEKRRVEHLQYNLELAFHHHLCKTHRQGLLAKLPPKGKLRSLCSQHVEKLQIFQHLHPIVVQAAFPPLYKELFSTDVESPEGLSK
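Luminescence from a UAS-regulated Photinus luciferase reporter in stably transfected Drosophila Schneider cells is measured; decreased signal marks ROR gamma inhibition. Fusion expression is induced by 700 uM copper sulfate for 20 hr.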
MCF10A rereplic = induces DNA re-replication in MCF 10a normal breast cells. AID 624296. Potency, µM (highest dose often 46.1 µM), actives largely listed as activators. MCF 10A DNA re-replication, Hoechst nuclear intensity, 48 h. hit rate 2.9% among 350,000; note: nearly all actives have a fitted effect of over 50% in size
SW480 rereplic = DNA re-replication induction in SW480 cells. Potency, µM (highest dose often 46.1 µM), most hits filed as activators. AID 624297. SW480 DNA re-replication, Hoechst DNA content imaging, 48 h. hit rate 1.8% among 340,000; note: nearly all actives have a fitted effect of over 55% in size
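Cells (250 per well) received 23 nL compound or DMSO by pin tool and were kept 48 hr at 37 C, 5% CO2. Nuclei were then stained with Hoechst for 40 min and scanned for DNA content.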
VP16 counter = inhibits Gal4-VP16 luciferase reporter, ROR gamma counter-screen | Drosophila S2 Gal4-VP16 UAS-luciferase, luminescence, 20 h | Potency, µM (titrated, usually from 53.6 µM), most hits filed as inhibitors | hit rate 3.5% among 310,000 | AID 2546;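 note: Gal4-VP16 expression switched on by copper sulfate through the metallothionein promoter; nearly all actives have a fitted effect of over 50% in size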
ELG1 DNA repair = inhibitors of ELG1-dependent DNA repair in HEK293T cells | HEK293T ELG1-luciferase reporter, luminescence, 16 h; DNA damage induced by 5-fluorouridine | hit rate 2.3% among 330,000 | Potency, µM (titrated, usually from 46.1 µM), usual class: inhibitors; note: nearly all actives have a fitted effect of over 55% in size
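Overnight (16 hr) co-exposure of 2,000 cells/well to 5-fluorouridine and compound at 37 °C preceded detection. Luciferase was quantified via ONE-Glo luminescence; loss of signal denotes inhibition.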
Large screens that a line does not name were inactive. Calls come from the whole dose curve; as a rule, active = well fitted curve in the direction sought with a large enough effect; inconclusive = small, poorly fitted or top-dose-only effect, or another doubt; inactive = no such curve, though single readings can be large; an effect the other way counts as inactive or inconclusive.

Cc1nn2c(nc1=O)NNC2(C)C(C)(C)C (stereo not given)	RORgamma inh 11.2µM, MCF10A rereplic inconclusive, SW480 rereplic inconclusive
COC(=O)c1ccc(CSCc2ccc(C#N)cc2)cc1	ELG1 DNA repair inconclusive (no result: MCF10A rereplic, SW480 rereplic)
Cc1cc(C)c(C(=O)Nc2ccc(Br)c(C(F)(F)F)c2)c(C)c1	RORgamma inh inconclusive, MCF10A rereplic 23.1µM, SW480 rereplic inconclusive, VP16 counter inconclusive
CCc1nc2ccc(C(=O)N3CCN(c4cccc(C)c4C)CC3)cc2nc1CC	MCF10A rereplic inconclusive, ELG1 DNA repair inconclusive
O=C(Nc1nnc(-c2ccccc2Cl)s1)c1ccccc1F	MCF10A rereplic inconclusive, ELG1 DNA repair inconclusive
CCCCNC(=S)N(C)/N=C/c1c(F)cccc1F	none
O=C(N/N=C/c1ccc(Cl)c([N+](=O)[O-])c1)c1cc(-c2ccccc2)nc2ccccc12	RORgamma inh inconclusive, MCF10A rereplic 12µM, ELG1 DNA repair inconclusive
CC(C)(C)c1ccc(-n2nc(C#N)c(Cl)cc2=O)cc1	RORgamma inh 7.1µM, MCF10A rereplic 2.9µM, SW480 rereplic 4.1µM, VP16 counter 7.1µM
C/C(=N/NC(N)=S)c1cc2ccc(O)cc2oc1=O	RORgamma inh inconclusive, MCF10A rereplic 18.4µM, SW480 rereplic inconclusive
O=C(C[n+]1cc(-c2ccccc2)n2c1CCCCC2)c1ccc(Br)cc1	ELG1 DNA repair inconclusive
CCOC(=O)c1sc(NC(=O)c2ccc(S(=O)(=O)N(C)C)cc2)cc1C	ELG1 DNA repair 16µM
O=C(CCCOc1ccccc1)NCCc1nc2ccccc2[nH]1	ELG1 DNA repair inconclusive
O=C(/C=C/c1ccc(F)cc1)N1CCc2ccccc2C1	ELG1 DNA repair inconclusive (no result: RORgamma inh, VP16 counter)
CC(=O)Nc1cccc(C(=O)N2CCN(S(=O)(=O)c3ccc(C4CCCCC4)cc3)CC2)c1	none (no result: RORgamma inh, VP16 counter, ELG1 DNA repair)
CCCCCCCCCCCNC(=O)c1ccoc1C	MCF10A rereplic 26µM
CCCC(=O)Nc1ccc2oc(-c3ccc(OC)c(Br)c3)nc2c1	MCF10A rereplic 18µM, SW480 rereplic inconclusive, ELG1 DNA repair inconclusive
O=C(C1=C[C@@H](C2CCCCC2)C[C@@H](OCCCCO)O1)N1CCOCC1	none
CCCn1nnnc1SCC(=O)NC1CCCC1	none
CN(CC(=O)Nc1ccc(Cl)c(C(F)(F)F)c1)Cc1cc(=O)n2ccsc2n1	ELG1 DNA repair inconclusive
COc1ccc2noc3c2c1C(=O)c1ccccc1-3	none (no result: RORgamma inh, VP16 counter, ELG1 DNA repair)
COCCn1c(C)cc(C(=O)CSc2nc3ccccc3o2)c1C	VP16 counter inconclusive, ELG1 DNA repair inconclusive
Cc1ccc(S(=O)(=O)Oc2ccc(C)cc2/C=N/N=C2\NC(=O)C(C)S2)cc1 (stereo not given)	RORgamma inh 13µM, MCF10A rereplic inconclusive, VP16 counter 10µM, ELG1 DNA repair inconclusive
O=C(Cn1ncc(Cl)c(Cl)c1=O)c1ccc2c(c1)OCCO2	MCF10A rereplic 2.9µM, SW480 rereplic inconclusive, ELG1 DNA repair inconclusive (no result: RORgamma inh, VP16 counter)
CC(=O)c1cccc(OC(=O)c2cc(S(=O)(=O)N3CCOCC3)ccc2N2CCCC2)c1	ELG1 DNA repair 9.2µM (no result: RORgamma inh, VP16 counter)
O=C1CCCCc2sc(Br)c([N+](=O)[O-])c2N1	RORgamma inh 11µM, MCF10A rereplic inconclusive, SW480 rereplic 2.9µM, VP16 counter inconclusive, ELG1 DNA repair inconclusive
Cc1ccc(C)c(OCCn2cc(C(=O)O)c3ccccc32)c1	none
O=C(C1CCN(S(=O)(=O)c2cccc3nsnc23)CC1)N1CC=C(c2ccccc2)CC1	RORgamma inh inconclusive, MCF10A rereplic inconclusive, ELG1 DNA repair 18µM
COc1cc(OC)c(OC)cc1/C=C1\CCC(C2CCCC2)C1=O (stereo not given)	MCF10A rereplic inconclusive, SW480 rereplic inconclusive, ELG1 DNA repair 7.3µM
CCC1CCc2c(c3ccccc3[nH]c2=O)O1 (stereo not given)	none
OCC[C@H]1C[C@@H](O)[C@H](O)[C@]2(OCc3ccccc32)O1	none (no result: RORgamma inh, VP16 counter)
CCCNc1nc(-c2ccccc2)c(C(=O)OCC)cc1C#N	MCF10A rereplic 12µM, SW480 rereplic 16µM
C=CCn1c(SCC(N)=O)nc2scc(-c3ccc(C)o3)c2c1=O	RORgamma inh inconclusive, VP16 counter inconclusive, ELG1 DNA repair inconclusive
CCn1c(SCC(=O)NNC(=S)Nc2ccccc2)nnc1-c1ccc(Cl)cc1	RORgamma inh 3.98µM, VP16 counter 1.26µM (no result: SW480 rereplic)
Cc1ccccc1OCCn1cc(C(=O)O)c2ccccc21	VP16 counter inconclusive
CCCCCNc1nc(N2CCCC2)c2c(c1C#N)CCN(C)C2	MCF10A rereplic 11µM, SW480 rereplic inconclusive
CCCCn1c(SCc2nc3ccccc3s2)nc2cc(S(N)(=O)=O)ccc21	RORgamma inh inconclusive, SW480 rereplic inconclusive, ELG1 DNA repair 18µM
c1c2c(cc3sc(N4CCOCC4)nc13)OCO2	RORgamma inh inconclusive, VP16 counter inconclusive, ELG1 DNA repair inconclusive
O=C(NCCOc1nc(N2CCCCC2)nc(N2CCCCC2)n1)Nc1ccccc1	ELG1 DNA repair inconclusive
COc1ccc(-c2cc3c(=O)n(CC(=O)N4CCN(C)CC4)ncn3n2)cc1	RORgamma inh inconclusive, VP16 counter inconclusive, ELG1 DNA repair inconclusive
Cc1cccc(NS(=O)(=O)c2cccc(C(=O)NCC3(N4CCOCC4)CCCCC3)c2)c1	MCF10A rereplic inconclusive (no result: RORgamma inh, VP16 counter, ELG1 DNA repair)
CCc1ccc(C(C)NC(=S)NCc2ccc(F)cc2)cc1 (stereo not given)	RORgamma inh 2.24µM, MCF10A rereplic 25.9µM, SW480 rereplic inconclusive, VP16 counter 5.01µM
COc1ccc(C(=O)C2CCN(CC(=O)Nc3ccccc3F)CC2)cc1	none
Cc1onc(-c2ccccc2)c1C(=O)NNC(=S)NC(=O)c1ccc(Br)cc1	RORgamma inh 4.5µM, MCF10A rereplic inconclusive, SW480 rereplic inconclusive, VP16 counter 3.5µM
Cn1cc(/C=N/NC(N)=S)c2ccccc21	RORgamma inh inconclusive, VP16 counter 22µM
Cc1cc(C)cc(NC(=O)C2CCN(S(=O)(=O)c3ccc4c(c3)NC(=O)C(C)S4)CC2)c1 (stereo not given)	ELG1 DNA repair inconclusive
O=C(Nc1nc2c(s1)CCCC2)c1ccc(Br)s1	RORgamma inh 11.2µM, SW480 rereplic inconclusive, VP16 counter inconclusive, ELG1 DNA repair inconclusive
O=C(NC1CCCCC1)N1CCNCC1	RORgamma inh 7.9µM, MCF10A rereplic inconclusive
COc1ccc(-n2cnc3sc(-c4ccccc4)cc3c2=O)cc1	ELG1 DNA repair inconclusive
O=C(N/N=C/c1cc([N+](=O)[O-])ccc1O)NC12CC3CC(CC(C3)C1)C2	RORgamma inh 3.5µM, MCF10A rereplic inconclusive, VP16 counter inconclusive, ELG1 DNA repair inconclusive (no result: SW480 rereplic)
CCN(CC)S(=O)(=O)c1cc(C(=O)Nc2cc(Cl)ccc2N2CCN(C)CC2)ccc1Cl	RORgamma inh inconclusive, ELG1 DNA repair 18µM
COc1ccc(CNC(=O)C/C(C)=N/NC(=O)c2cc(OC)cc(OC)c2)cc1	none (no result: MCF10A rereplic, SW480 rereplic)

High-throughput results: PubChem, National Center for Advancing Translational Sciences (NCATS)
